Sampled rows, rich in hits. Any-hit rate of the full collection: about 3.3%.
PHOSPHO1 inh = inhibitors of human PHOSPHO1 phosphatase; AID 1565; Q8TCT1; inhibition, % at 13.3 µM; recombinant PHOSPHO1, absorbance phosphatase assay; hit rate 1.1% among 290,000; in the data active = inhibition above about 60%
Cardio protect = protects H9c2 cardiomyocytes from peroxide injury; AID 588492; protection from H2O2 cell death, % at 20 µM; H2O2 injury protection, ATPLite, 2 h; hit rate 0.63% among 360,000;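 active = compounds giving at least 50% protection of heart cells from peroxide-induced death in the single-dose screen, raw or plate-pattern-corrected value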
Efflux pump inh = antifungal efflux pump inhibition, Nile Red retention | S. cerevisiae Candida pump triplex | hit rate 0.44% among 330,000 | AID 485275 | inhibition, % at 10 µM;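 active = plate passing quality check with inhibition over a set limit, or well fluorescence over plate mean plus 4 SD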;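 also: Nile Red retained in pooled yeast measured as flow cytometry median fluorescence; higher means more Nile Red kept so more efflux inhibition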
KCC2 mod = modulates chloride dependent transport by human KCC2 | KCC2 cells, thallium flux FluoZin-2 fluorescence | B-score of Tl+ flux slope (higher = more flux/activation; lower = inhibition) at 10 µM | hit rate 2.2% among 190,000;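 active = thallium flux slope and its plate-corrected score both differing from the plate sample mean at a set confidence after two filtering rounds, in either direction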;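 also: slope of fluorescence scaled to starting intensity during 10 to 20 s after thallium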
Target sequence (Q9H2X9 whole entry, looked up): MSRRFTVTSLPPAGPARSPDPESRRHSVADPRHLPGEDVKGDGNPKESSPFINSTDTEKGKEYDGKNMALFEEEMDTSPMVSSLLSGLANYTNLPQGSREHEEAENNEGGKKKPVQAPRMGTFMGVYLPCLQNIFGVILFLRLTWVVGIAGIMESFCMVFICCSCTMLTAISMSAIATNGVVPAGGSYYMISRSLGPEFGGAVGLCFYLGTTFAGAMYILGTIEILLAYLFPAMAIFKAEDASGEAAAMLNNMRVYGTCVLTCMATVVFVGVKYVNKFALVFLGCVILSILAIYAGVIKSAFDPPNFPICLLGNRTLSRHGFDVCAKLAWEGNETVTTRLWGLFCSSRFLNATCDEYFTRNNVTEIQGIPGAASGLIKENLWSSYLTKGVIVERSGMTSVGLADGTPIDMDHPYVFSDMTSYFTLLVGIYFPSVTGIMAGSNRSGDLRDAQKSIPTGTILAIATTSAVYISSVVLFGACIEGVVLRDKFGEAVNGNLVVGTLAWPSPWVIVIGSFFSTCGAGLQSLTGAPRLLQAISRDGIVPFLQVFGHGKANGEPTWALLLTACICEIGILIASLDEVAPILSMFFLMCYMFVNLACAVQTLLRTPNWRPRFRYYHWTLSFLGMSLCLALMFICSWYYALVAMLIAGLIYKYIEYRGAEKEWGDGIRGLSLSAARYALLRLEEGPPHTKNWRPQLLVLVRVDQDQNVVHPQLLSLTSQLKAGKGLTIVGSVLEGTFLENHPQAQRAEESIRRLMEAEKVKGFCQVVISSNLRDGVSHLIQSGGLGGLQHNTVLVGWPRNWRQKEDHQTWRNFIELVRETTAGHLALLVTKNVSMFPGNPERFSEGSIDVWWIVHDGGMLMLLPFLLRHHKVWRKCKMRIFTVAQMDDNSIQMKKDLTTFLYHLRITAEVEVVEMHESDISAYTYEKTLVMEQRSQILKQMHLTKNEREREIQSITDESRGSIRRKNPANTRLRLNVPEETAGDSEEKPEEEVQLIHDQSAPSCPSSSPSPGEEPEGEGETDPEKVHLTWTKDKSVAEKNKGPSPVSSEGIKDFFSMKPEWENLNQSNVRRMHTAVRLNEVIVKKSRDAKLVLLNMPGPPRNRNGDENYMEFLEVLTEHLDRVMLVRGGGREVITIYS
Calb FLC = affects C. albicans growth with fluconazole. C. albicans CaCi-2 (fluconazole-resistant clinical isolate) + fluconazole, Alamar Blue growth, 48 h. growth inhibition, % (test concentration not listed). hit rate 0.57% among 300,000. AID 1979;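 active = growth inhibition above about 58% in most replicates, limit read from the data, passing the limit was not always enough; inconclusive = exactly half the replicates above a set limit; inactive = most replicates below a set limit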;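 also: all wells also contain fluconazole at 8 µg/ml as a sub-toxic cotreatment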
KCC2 secondary = KCC2 (human) modulation, secondary assay. HEK293-KCC2, thallium flux, FluoZin2 fluorescence; stronger effect = higher value. hit rate 15% among 3,700. normalised thallium flux (F/F0 slope) at 10 µM. shares compounds with KCC2 mod;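 active = thallium flux slope above the same plate's solvent-only control mean plus 3 SD; inconclusive = the two replicate wells disagree; inactive = no significant difference from solvent-only control wells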
KCC2 bumet counter = thallium flux persisting under bumetanide in KCC2 cells, counter-screen secondary assay; hit rate 49% among 3,700; HEK293-KCC2 + bumetanide/ouabain, thallium flux FluoZin2; stronger effect = higher value; shares compounds with KCC2 mod; AID 1714; normalized thallium flux at 10 µM;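 active = thallium entry rate above the same plate's blocked-transporter control wells by more than 3 SD; inconclusive = the two repeat wells disagree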;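 also: raw slope of fluorescence over initial fluorescence between 10 and 20 s after thallium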
KCC2 sec2 = confirmation of human KCC2 transport modulators; shares compounds with KCC2 mod; hit rate 23% among 3,700; HEK293-KCC2, thallium flux FluoZin2 fluorescence; actives lie on both sides; F/F0 rise rate, 10–20 s post-thallium; normalized thallium flux at 10 µM;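 active = thallium flux slope more than 3 SD above or below the plate's solvent-only control mean, mostly below; inconclusive = the two repeat wells disagreed; inactive = no significant shift from solvent-only controls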
HEK counter1 = parental HEK flux effect, counter-screen. shares compounds with KCC2 mod. HEK293 parental cells, thallium flux FluoZin2, ouabain; baseline-ratio fluorescence slope, 10–20 s after thallium. thallium flux rate (normalised fluorescence) at 10 µM. hit rate 46% among 3,700;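 active = thallium flux rate significantly above the same plate's solvent-only control wells, beyond their mean plus 3 SD; inconclusive = the two replicate wells gave conflicting results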
KCC2 ouabain = confirmation of human KCC2 modulators with ouabain. shares compounds with KCC2 mod. HEK293-KCC2, thallium flux FluoZin2 fluorescence; bidirectional: low = inhibitor, high = activator. raw Tl+ flux slope (below DMSO = inhibition, above = activation) at 10 µM. hit rate 48% among 3,700. AID 1717;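 active = thallium flux slope beyond 3 SD from same-plate DMSO control mean in most replicates, usually higher, sometimes lower; inconclusive = repeat tests gave conflicting results; inactive = no significant difference from controls in most replicates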;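 also: slope of initial-normalized fluorescence between seconds 10 and 20 after thallium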
HEK293 Tl flux2 = acts in parental HEK cells, second KCC2 counter-screen; shares compounds with KCC2 mod; thallium flux slope at 10 µM; hit rate 33% among 3,700; HEK293 parental, thallium flux FluoZin-2 fluorescence slope;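 active = thallium flux slope above the same plate's solvent-control mean plus 3 SD in both duplicate wells; inconclusive = duplicate wells that disagreed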;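 also: run without ouabain in cells lacking the KCC2 cotransporter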
Each line names hits and unclear results; the compound was inactive in the other large screens (follow-up assays come after a bar, where shown); ! = not confirmed by another sample.

O=C(CN1CCN(c2ccccn2)CC1)Nc1ccc2ccccc2c1	none (no result: KCC2 mod) | KCC2 secondary inactive | KCC2 bumet counter inactive | KCC2 sec2 inactive | HEK counter1 inactive | KCC2 ouabain inactive | HEK293 Tl flux2 inactive
CC1CCN(c2c(NCC3CCC(C(=O)NCCc4ccccc4)CC3)c(=O)c2=O)CC1 (centres undefined)	KCC2 mod -4.7 | KCC2 secondary inactive | KCC2 bumet counter inactive | KCC2 sec2 inconclusive | HEK counter1 inactive | KCC2 ouabain inactive | HEK293 Tl flux2 inactive
N=C1S/C(=C\c2ccc(-c3cccc(Cl)c3)o2)C(=O)N1c1nccs1	KCC2 mod 6.6 | KCC2 secondary inactive | KCC2 bumet counter 0.0089 | KCC2 sec2 inactive | HEK counter1 0.015 | KCC2 ouabain inactive | HEK293 Tl flux2 0.017
COC(=O)COc1ccc(S(=O)(=O)Nc2ccc3c(c2)OCCO3)cc1C	none (no result: KCC2 mod)
COc1cc(/C=N/NC(=O)CN(Cc2ccccc2)S(=O)(=O)c2ccc3c(c2)OCCO3)ccc1O	KCC2 mod -4.4 | KCC2 secondary inactive | KCC2 bumet counter inactive | KCC2 sec2 inconclusive | HEK counter1 inactive | KCC2 ouabain 0.014 | HEK293 Tl flux2 inactive
CCOc1nc(-c2ccccc2)c2cc(Br)ccc2n1	none (no result: KCC2 mod)
Cc1nnc(SCc2cc([N+](=O)[O-])cc3c2OCOC3)n(N)c1=O	none
O=C(O)/C(=C\c1cccc(F)c1)c1ccc(S(=O)(=O)N2CCCCC2)s1	KCC2 mod -5.6 | KCC2 secondary inactive | KCC2 bumet counter inactive | KCC2 sec2 inactive | HEK counter1 inactive | KCC2 ouabain 0.014 | HEK293 Tl flux2 inactive
COCCn1c(SCCCc2ccccc2)nc2c1c(=O)[nH]c(=O)n2C	none
O=C(O)c1sccc1SCc1ccc(Cl)cc1Cl	none (no result: KCC2 mod) | KCC2 secondary inactive | KCC2 bumet counter inactive | KCC2 sec2 0.022 | HEK counter1 0.0055 | KCC2 ouabain 0.011 | HEK293 Tl flux2 inactive
c1ccc2c(C3OCC4(CCCCC4)CO3)cccc2c1	none (no result: PHOSPHO1 inh, Efflux pump inh, KCC2 mod, Calb FLC)
CC(C)(C)C(=O)NC(=S)NNC(=O)c1ccc(Cl)cc1Cl	KCC2 mod 38 | KCC2 secondary 0.031 | KCC2 bumet counter 0.05 | KCC2 sec2 inactive | HEK counter1 0.053 | KCC2 ouabain 0.058 | HEK293 Tl flux2 0.017
C/C(=N\NC(=O)c1cccc(Br)c1)c1cccnc1	none (no result: KCC2 mod)
Fc1c(F)c(F)c(/C=N/NC(=S)Nc2cccnc2)c(F)c1F	KCC2 mod 19 | KCC2 secondary inactive | KCC2 bumet counter 0.03 | KCC2 sec2 inactive | HEK counter1 0.015 | KCC2 ouabain inconclusive | HEK293 Tl flux2 inconclusive
Cc1csc(NC(=O)CSc2ccc(-c3ccccn3)nn2)n1	KCC2 mod -4.9 | KCC2 secondary inactive | KCC2 bumet counter inactive | KCC2 sec2 0.023 | HEK counter1 inconclusive | KCC2 ouabain 0.012 | HEK293 Tl flux2 inactive
Cc1ccccc1CNC(=O)Nc1cccs1	none (no result: Calb FLC)
CC(Oc1ccccc1)C(=O)NNC(=O)c1ccccn1 (centres undefined)	none
O=C(NC(Cc1ccccc1)C(=O)OCC(=O)N1CCc2ccccc21)c1ccco1 (centres undefined)	KCC2 mod -3.7 | KCC2 secondary inactive | KCC2 bumet counter inactive | KCC2 sec2 0.022 | HEK counter1 inactive | KCC2 ouabain inactive | HEK293 Tl flux2 inactive
COc1ccc(C(=O)NC2CCCCC2)cc1S(=O)(=O)N1CCCC1	KCC2 mod 7.52 | KCC2 secondary inactive | KCC2 bumet counter inconclusive | KCC2 sec2 inactive | HEK counter1 inactive | KCC2 ouabain inactive | HEK293 Tl flux2 inactive
O=C(OCn1ncc(Cl)c(Cl)c1=O)c1ccccc1Cl	KCC2 mod -4.3, Calb FLC 108 | KCC2 secondary inactive | KCC2 bumet counter inactive | KCC2 sec2 inactive | HEK counter1 inconclusive | KCC2 ouabain 0.015 | HEK293 Tl flux2 inactive
CCOC(=O)C1=C(N)OC2=C(C(=O)CCC2)C1c1sccc1C (centres undefined)	KCC2 mod -6.4 | KCC2 secondary inactive | KCC2 bumet counter inactive | KCC2 sec2 inconclusive | HEK counter1 0.0062 | KCC2 ouabain inactive | HEK293 Tl flux2 0.0088
COc1ccc(/C=C2\SC(=N)N(c3nccs3)C2=O)cc1OC	KCC2 mod 4.6 | KCC2 secondary inactive | KCC2 bumet counter 0.032 | KCC2 sec2 inactive | HEK counter1 0.022 | KCC2 ouabain 0.029 | HEK293 Tl flux2 0.019
COc1ccc(CN(C)C(=O)c2ccc3c(=O)n4c(nc3c2)CCC4)c(OC)c1	none (no result: PHOSPHO1 inh, KCC2 mod)
Cn1cnc([N+](=O)[O-])c1Sc1nc(N)nc2c1ncn2C1OC(CO)C(O)C1O (centres undefined)	none (no result: PHOSPHO1 inh, Efflux pump inh, KCC2 mod, Calb FLC)
Cc1ccccc1S(=O)(=O)N1C[C@H]2CON(C)[C@H]2C[C@H]1c1cccc(-c2ccc(C#N)cc2)c1	none (no result: PHOSPHO1 inh, Efflux pump inh, KCC2 mod, Calb FLC)
CCOC(=O)Cn1c(=O)oc2cc(S(=O)(=O)N3CCc4ccccc43)ccc21	KCC2 mod -3.26 | KCC2 secondary inactive | KCC2 bumet counter inactive | KCC2 sec2 inactive | HEK counter1 inactive | KCC2 ouabain inactive | HEK293 Tl flux2 inactive
O=C(CSc1nc2ccccc2s1)c1ccc(O)cc1O	none (no result: KCC2 mod)
CC(C)Oc1ccc2c(=O)c(-c3ccccc3)coc2c1	KCC2 mod -3.6! (no result: Calb FLC) | KCC2 secondary 0.0032 | KCC2 bumet counter inactive | KCC2 sec2 inactive | HEK counter1 inconclusive | KCC2 ouabain 0.014 | HEK293 Tl flux2 inactive
O=C(O)C1CCN(c2c([N+](=O)[O-])cc(C(F)(F)F)cc2[N+](=O)[O-])CC1	none (no result: KCC2 mod)
CCC1(C)Cc2ccccc2-c2[nH]c(=S)[nH]c(=O)c21 (centres undefined)	none (no result: KCC2 mod)
Cc1c(C(=O)N2CCCCC2)c(S(=O)(=O)N2c3ccccc3CC2C)c(C)n1C (centres undefined)	none (no result: KCC2 mod)
CC(=O)CCSc1ncnc2sc(-c3ccccc3)cc12	none (no result: KCC2 mod)
O=C(Cn1c(=O)sc2ccccc21)Nc1ccccc1	KCC2 mod 6.75 | KCC2 secondary inactive | KCC2 bumet counter inactive | KCC2 sec2 inactive | HEK counter1 inactive | KCC2 ouabain inactive | HEK293 Tl flux2 inactive
O=c1c(Cl)c(Cl)cnn1Cc1ccc(F)cc1	none
Cc1nc(N2CCN(Cc3ccccc3)CC2)nc2c1C(=O)CCC2	KCC2 mod -2.9 | KCC2 secondary inactive | KCC2 bumet counter inactive | KCC2 sec2 inconclusive | HEK counter1 inactive | KCC2 ouabain 0.015 | HEK293 Tl flux2 inactive
COc1ccc(CNC(=O)c2cn(Cc3ccc(OC(C)=O)cc3)c(=O)s2)cc1	none (no result: PHOSPHO1 inh, Efflux pump inh, KCC2 mod, Calb FLC)
Cc1csc(NC(=O)CSc2nnc(-c3ccncc3)o2)n1	none
CCc1c(C)[nH]n(-c2nc(-c3ccccc3)cs2)c1=O	none
CCOC(=O)N1CCN(C(=O)c2ccc3c(=O)n(-c4ccc(OC)cc4)c(=S)[nH]c3c2)CC1	KCC2 mod -3.6 | KCC2 secondary inactive | KCC2 bumet counter inactive | KCC2 sec2 inactive | HEK counter1 inconclusive | KCC2 ouabain inactive | HEK293 Tl flux2 inactive
CCCCN(C(=O)COC(=O)c1ccccc1)c1c(N)n(CCC)c(=O)[nH]c1=O	none (no result: PHOSPHO1 inh, KCC2 mod, Calb FLC)

Bioassay records as filed in PubChem.
